The nature of experiment [1]: Cell Viability - N2a (AID 540). Further: nearly all actives have a fitted effect of over 45% in size. Further: potency means the concentration at half of the fitted maximal effect.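 On activity change, negative = cytotoxicity: plate controls were DMSO alone for no effect and tamoxifen control for full effect.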 A digest of the protocol:
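Luminescent ATP signal (CellTiter-Glo, 20 min at room temperature) served as the viability read-out after N2a cells were treated with compounds for 40 hours at 37 °C. Concentration-response data were fitted to the Hill equation for AC50.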

A short description of experiment [2]: Cell Viability - NIH 3T3 (AID 541). Further: nearly all actives have a fitted effect of over 25% in size. Further: potency means the concentration at half of the fitted maximal effect.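 On activity change, negative = cytotoxicity: plate controls were DMSO alone for no effect and tamoxifen positive control for full effect.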 The note with it: NIH 3T3 cell viability, qHTS; activity change, negative = cytotoxicity: at 92.2 µM (top of the series). A digest of the protocol: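 Luminescent ATP signal (CellTiter-Glo) served as the viability read-out after NIH 3T3 cells were exposed to compounds over a concentration range for 40 hr at 37 °C. Hill-equation modelling of concentration-response data gave AC50.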

Experiment [3] can be described thus: Cell Viability - HUV-EC-C (AID 542). Further: on the % scale 0 is the no-effect control and ±100 the full control effect; nearly all actives have a fitted effect of over 35% in size. The essentials: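 qHTS cytotoxicity: HUV-EC-C, 1000 cells/well, 5 hr settle, compound 40 hr 37 °C, CellTiter-Glo, luminescence. AC50 via Hill equation.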
A short description of experiment [4]: Cell Viability - SH-SY5Y (AID 544). Further: nearly all actives have a fitted effect of over 55% in size. Further: potency means the concentration at half of the fitted maximal effect.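 On viability change, negative = cytotoxic: 0% = DMSO alone and -100% = 100 µM tamoxifen.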 The note with it: SH-SY5Y neuroblastoma cell viability; viability change, negative = cytotoxic: at 92.2 µM (top of the series). The essentials: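 Luminescent ATP read-out (CellTiter-Glo) measures loss of viable SH-SY5Y neuroblastoma cells after 40 hr compound exposure at 37 °C. AC50 values derive from standard Hill modelling of qHTS concentration-response data.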

A short description of experiment [5]: Cell Viability - Renal Proximal Tubule (AID 545).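 Further: 0% = DMSO only and -100% = 100 µM tamoxifen; nearly all actives have a fitted effect of over 40% in size.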 The essentials: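 Rat renal proximal tubule primary cells, 1000/well, exposed to compounds for 40 hr at 37 °C in complete medium; cellular ATP read by CellTiter-Glo luminescence. AC50 from concentration-response fitted with standard Hill equation.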
Experiment [6] deals with Glucocorticoid receptor (Homo sapiens) (UniProt P04150). The experiment in a line: GR-GFP Redistribution (AID 450;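 active means compounds whose dose series gives a full or clear partial fitted curve of increased nuclear translocation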; further: potency means the concentration at half of the fitted maximal effect). The note with it: U2OS GR-GFP nuclear translocation, laser cytometry, 2 h.
Experiment [7] shares this target. The experiment in a line: GR-EFC Redistribution (AID 451; calls by dose curve; further: potency means the concentration at half of the fitted maximal effect). The note with it: CHO-K1 GR-EFC translocation, beta-gal luminescence, 2 h. The essentials: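 Translocation of GR-ED fusion to nuclear EA restores b-gal, read by luminescence after 1 h room-temperature detection. Engineered CHO-K1 biosensor cells, 1,000/well, exposed 2 h at 37 C to titrations up to 46 uM final.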

In experiment [8] the target is Mitogen-activated protein kinase 10 (Mus musculus) (UniProt Q61831). Kind of experiment: JNK3 AlphaScreen Assay (AID 530; active means well fitted curve in either direction with a large enough effect, not every such curve was filed as active;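 further: kinase came from lysate of stimulated human HepG2 cells; signal reports phosphorylation of biotinylated GST-cJun 1-79 at Ser73 with 10 µM ATP; on the % scale 0 is the no-effect control and ±100 the full control effect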). The essentials:
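Compound titrations were preincubated 15 minutes at room temperature with substrate, antibody and pre-activated JNK3-containing HepG2 lysate. Reactions were started with 10 uM ATP and stopped with EDTA-containing bead buffer for AlphaScreen detection.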

The nature of experiment [9]: Cell Viability - H-4-II-E (AID 543). Further: nearly all actives have a fitted effect of over 35% in size. Further: potency means the concentration at half of the fitted maximal effect. The essentials:
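Luminescent ATP signal (CellTiter-Glo) served as the viability read-out, with cytotoxicity seen as a concentration-dependent ATP drop. Cells were treated for 40 hours in complete medium. AC50 values derive from Hill-equation modelling.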

“And” between values parts separate entries of the source, which are not always exact repeats. Equal entries are not always repeated. Unmarked numbers belong to inactive results. Results filed as inconclusive are left out. The source made the active and inactive calls. Unless noted, the call rests on the fitted dose curve; in most records, active means well fitted curve in the direction sought with a large enough effect; inconclusive means small, poorly fitted or top-dose-only effect, or another doubt; inactive means no such curve, though single readings can be large; an effect the other way counts as inactive or inconclusive.

The results in this text go back to PubChem BioAssay (NCATS).

Glucocorticoid receptor (Homo sapiens), sequence (P04150 whole entry, looked up, the tested form may be a part): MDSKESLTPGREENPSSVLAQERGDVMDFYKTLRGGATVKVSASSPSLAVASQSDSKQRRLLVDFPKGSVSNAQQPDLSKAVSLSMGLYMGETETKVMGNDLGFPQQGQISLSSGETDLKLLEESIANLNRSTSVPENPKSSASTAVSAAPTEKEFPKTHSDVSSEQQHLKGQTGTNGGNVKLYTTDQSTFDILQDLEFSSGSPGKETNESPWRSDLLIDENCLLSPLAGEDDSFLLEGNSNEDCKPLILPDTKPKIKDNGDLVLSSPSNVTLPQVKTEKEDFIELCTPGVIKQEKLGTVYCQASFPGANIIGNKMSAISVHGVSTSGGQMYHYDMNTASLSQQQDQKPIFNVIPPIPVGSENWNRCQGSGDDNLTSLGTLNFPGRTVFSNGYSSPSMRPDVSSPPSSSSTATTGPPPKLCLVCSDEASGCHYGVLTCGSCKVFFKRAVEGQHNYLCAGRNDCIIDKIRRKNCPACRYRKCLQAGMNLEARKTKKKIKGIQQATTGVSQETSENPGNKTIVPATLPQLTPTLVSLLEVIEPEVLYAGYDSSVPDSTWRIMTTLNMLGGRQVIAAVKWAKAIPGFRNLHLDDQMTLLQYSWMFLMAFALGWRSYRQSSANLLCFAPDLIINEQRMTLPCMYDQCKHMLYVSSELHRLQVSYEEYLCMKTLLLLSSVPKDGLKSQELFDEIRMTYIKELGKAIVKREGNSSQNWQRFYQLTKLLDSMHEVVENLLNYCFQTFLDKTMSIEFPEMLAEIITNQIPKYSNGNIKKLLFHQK

For `COc1ccc(C(Cl)=C(c2ccc(OC)cc2)c2ccc(OC)cc2)cc1`, the Potency result in experiment [1] is “inactive”. Moreover, in experiment [2], the activity change, negative = cytotoxicity is -7.28%. Moreover, the molecule was classed as inactive in experiment [3] and in [5]. Further, the viability change, negative = cytotoxic in experiment [4] was -10.7%.
For the molecule `CCCN(CCC)S(=O)(=O)c1ccc(C(=O)O)cc1`, the Potency in experiment [6] and in experiment [7] was more than 20.6 µM in each case. The Potency result in [8], in experiment [1] and in experiment [9] was “inactive” in each case. Further, in experiment [2], the activity change, negative = cytotoxicity is -2.58%. The outcome in experiment [3] and in experiment [5] was inactive. In [4], the viability change, negative = cytotoxic was -4.3%.
As to `CC[C@H](c1ccc(O)cc1)[C@@H](CC)c1ccc(O)cc1`, the Potency in experiment [6] and in experiment [7] was more than 20.6 µM throughout. For the same molecule, in [8], the Potency result is “inactive”.
With `CN=C(N)NCCC[C@H](N)C(=O)O`, the Potency result in experiment [8] was “inactive”.
As for `CCCCNc1ccc(C(=O)OCCOCCOCCOCCOCCOCCOCCOCCOCCOC)cc1`, the Potency in experiment [6] and in experiment [7] was more than 20.6 µM throughout. In addition, in [8], the Potency result was “inactive”.
`CCOc1ccc(NC(C)=O)cc1`: the Potency in experiment [6] and in experiment [7] was more than 20.6 µM in each case. For the same molecule, the Potency result in [8] and in [1] was “inactive” in each case. The activity change, negative = cytotoxicity in [2] was -21.8%. The molecule was classed as inactive in [3] and in experiment [5]. For the same molecule, the viability change, negative = cytotoxic in experiment [4] is -11.1%.
Take `CCOC(=O)Nc1ccc2c(c1)N(C(=O)CCN1CCOCC1)c1ccccc1S2`: the Potency in experiment [7] was more than 20.6 µM. For the same molecule, the Potency entry in experiment [8] is “inactive”.
Turning to `CN1CCC[C@@H]1CCO[C@](C)(c1ccccc1)c1ccc(Cl)cc1`, the Potency entry in experiment [8] is “inactive”.
Regarding `CNCCCCOc1ccccc1Cc1ccccc1`, the Potency in experiment [6] and in experiment [7] was more than 46 µM each time. Besides, the Potency entry in experiment [8] is “inactive”.
As to `Oc1ccc(Cl)cc1Cc1cc(Cl)ccc1O`, the Potency entry in [8] was “inactive”. Moreover, the Potency in experiment [1] was 31.6 µM (active). Further, in experiment [2], the activity change, negative = cytotoxicity was -84.9% (active). For the same molecule, the viability change, negative = cytotoxic in [4] was -85.8% (active).
As to `C/C=C/c1ccc(O)c(OC)c1`, the Potency entry in experiment [8], in experiment [1] and in experiment [9] was “inactive” throughout. Further, the activity change, negative = cytotoxicity in experiment [2] was -17%. Also, the call in [3] and in experiment [5] was inactive. Also, in [4], the viability change, negative = cytotoxic was 1.26%.
Consider `COc1cc(C(=O)NCc2ccc(OCCN(C)C)cc2)cc(OC)c1OC`, for which the Potency in experiment [6] and in experiment [7] was more than 20.6 µM each time. Moreover, the Potency entry in [8] was “inactive”.
With `O=C(O)CCc1nc2ccccc2[nH]1`, the Potency entry in [8] is “inactive”.
For the molecule `O=C(CCCN1CC=C(n2c(=O)[nH]c3ccccc32)CC1)c1ccc(F)cc1`, the Potency in experiment [6] and in experiment [7] was more than 20.6 µM throughout. The Potency result in experiment [8] is “inactive”.
Regarding `CCCc1ncc(C[n+]2ccccc2C)c(N)n1`, the Potency in experiment [6] and in [7] was more than 20.6 µM throughout. Besides, the Potency result in experiment [8] is “inactive”.
On to `NC(=O)c1ccccc1O`, for which the Potency result in [8], in [1] and in experiment [9] was “inactive” each time. Further, the activity change, negative = cytotoxicity in experiment [2] was 6.43%. Further, the molecule was classed as inactive in [3] and in experiment [5]. For the same molecule, in experiment [4], the viability change, negative = cytotoxic was 4.84%.
In the case of `CC(C)(C)NC[C@H](O)COc1cccc2c1CCCC2=O`, the Potency in experiment [6] and in [7] was more than 20.6 µM throughout. Moreover, in experiment [8], the Potency result was “inactive”.
Take `CCOc1ccccc1C(N)=O`: the Potency result in experiment [8], in experiment [1] and in experiment [9] was “inactive” each time. In experiment [2], the activity change, negative = cytotoxicity is 2.98%. Moreover, the result in experiment [3] and in experiment [5] was inactive. Besides, the viability change, negative = cytotoxic in [4] was -2.76%.
As to `CCCCC(CC)COC(=O)c1ccc(N(C)C)cc1` (stereo unspecified), the Potency entry in experiment [1] and in experiment [9] was “inactive” throughout. Moreover, the activity change, negative = cytotoxicity in experiment [2] is -7.45%. For the same molecule, the outcome in experiment [3] and in experiment [5] was inactive. Moreover, the viability change, negative = cytotoxic in [4] is 0.409%.
Consider `O=C(c1ccc(F)cc1)C1CCN(CCn2c(=S)[nH]c3ccccc3c2=O)CC1`, for which the Potency in experiment [6] and in experiment [7] was more than 46 µM each time. For the same molecule, the Potency result in experiment [8] was “inactive”.
For the molecule `Nc1ccc(S(=O)(=O)Nc2cnc3ccccc3n2)cc1`, the Potency in experiment [6] was > 20.6 µM and > 46 µM; in experiment [7], > 20.6 µM and > 9.22 µM. Also, the Potency entry in experiment [8] was “inactive”.
With `NC(N)=NCc1cccc(I)c1`, the Potency in experiment [6] and in experiment [7] was more than 46 µM throughout. Also, the Potency result in [8] was “inactive”.
As for `COc1ccc(C(=O)c2ccccc2)c(O)c1`, the Potency in experiment [6] and in [7] was more than 20.6 µM in each case. Also, the Potency result in experiment [8], in experiment [1] and in experiment [9] was “inactive” each time. The activity change, negative = cytotoxicity in [2] was -13.4%. Also, the result in experiment [3] and in experiment [5] was inactive. Besides, in [4], the viability change, negative = cytotoxic was -8.89%.
Take `CCN(CC)CCNC(=O)COc1ccc(OC)cc1`: the Potency in experiment [6] and in experiment [7] was more than 20.6 µM each time. In addition, in [8], the Potency entry was “inactive”.
Take `COc1cc([C@H]2Oc3cc([C@H]4Oc5cc(O)cc(O)c5C(=O)[C@@H]4O)ccc3O[C@@H]2CO)ccc1O`: in experiment [1], the Potency entry was “inactive”. The Potency in experiment [2] and in experiment [9] was 31.6 µM (active) each time. For the same molecule, in experiment [3], the result was inactive. For the same molecule, in experiment [4], the viability change, negative = cytotoxic is -84.4% (active).
Turning to `C=C[C@H]1CN2CC[C@H]1C[C@@H]2[C@@H](O)c1ccnc2ccc(OC)cc12`, the Potency entry in experiment [8], in experiment [1] and in [9] was “inactive” each time. In addition, the call in [3] and in experiment [5] was inactive. Moreover, the viability change, negative = cytotoxic in [4] was -25.7%.
For the molecule `CCc1oc2ccccc2c1C(=O)c1cc(Br)c(O)c(Br)c1`, the Potency in experiment [6] was > 20.6 µM and > 46 µM; in experiment [7], > 20.6 µM and > 9.22 µM. In experiment [8], the Potency entry was “inactive”.
For the molecule `O=C1C(=O)c2ccccc2C(O)=C1C1CCC(c2ccc(Cl)cc2)CC1` (stereo unspecified), the Potency entry in [8] is “inactive”.
Take `OC[C@H]1O[C@@H]2O[C@H]3[C@H](O)[C@@H](O)[C@@H](O[C@H]4[C@H](O)[C@@H](O)[C@@H](O[C@H]5[C@H](O)[C@@H](O)[C@@H](O[C@H]6[C@H](O)[C@@H](O)[C@@H](O[C@H]7[C@H](O)[C@@H](O)[C@@H](O[C@H]8[C@H](O)[C@@H](O)[C@@H](O[C@H]1[C@H](O)[C@H]2O)O[C@@H]8CO)O[C@@H]7CO)O[C@@H]6CO)O[C@@H]5CO)O[C@@H]4CO)O[C@@H]3CO`: the Potency result in experiment [8], in experiment [1] and in [9] was “inactive” each time. Moreover, the activity change, negative = cytotoxicity in experiment [2] was 5.27%. Also, the molecule was called inactive in experiment [3] and in experiment [5]. For the same molecule, the viability change, negative = cytotoxic in experiment [4] is -6.32%.
With `NCCNc1cccc2ccccc12`, the Potency entry in [8] and in experiment [1] was “inactive” throughout. In addition, in experiment [2], the activity change, negative = cytotoxicity is -24.9%. In addition, the result in experiment [3] and in experiment [5] was inactive.
Turning to `c1ccc(CC2=NCCN2)cc1`, in experiment [8], the Potency result is “inactive”.
Regarding `Oc1c(Cl)cc(Cl)c(Cl)c1Cc1c(O)c(Cl)cc(Cl)c1Cl`, in experiment [8], the Potency result was “inactive”. Further, the values for the Potency in [1], in [9] and in experiment [4] were 0.794 µM (active), 31.6 µM (active) and 15.8 µM (active), respectively. Besides, the activity change, negative = cytotoxicity in experiment [2] is -102% (active).
With `CCN(CC)CCNC(=O)c1cc(Br)c(N)cc1OC`, the Potency entry in [8] was “inactive”.
For `CN1CCC(OC(c2ccccc2)c2ccccc2)CC1`, the Potency in experiment [7] was more than 20.6 µM. Further, in [8], the Potency entry was “inactive”.
Consider `COc1cc(N)c(Cl)cc1C(=O)NC1CCN(Cc2ccccc2)CC1`, for which the Potency in experiment [6] and in experiment [7] was more than 20.6 µM each time. For the same molecule, the Potency result in experiment [8] is “inactive”.
Turning to `O=C(O)c1ccc(S(=O)(=O)N(Cl)Cl)cc1`, the Potency result in experiment [8], in experiment [1] and in [9] was “inactive” throughout. The activity change, negative = cytotoxicity in [2] is -11.9%. For the same molecule, the molecule was classed as inactive in experiment [3] and in experiment [5]. In addition, in experiment [4], the viability change, negative = cytotoxic was -7.18%.
